IL2 activator = qHTS of IL-2 Activators. actives 0.065% (n = 360,000). IL-2 activation reporter assay, cell-based qHTS; stimulated with anti-CD3/CD4/CD28 beads; in transgenic mouse T cells. activation, % (series mostly up to about 46 µM); in the data active = activation above about 50%; inconclusive = mostly about 30% to 49%; note: 0% is about no effect
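Screening format: compound pinned onto unstimulated transgenic mouse T cells, 60 min incubation, then anti-CD3/anti-CD4/anti-CD28 bead stimulation for 18 hours at 37 degrees C, followed by EGFP and DsRed detection.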
RXFP1 agonist = qHTS Assay for Agonists of the Relaxin Receptor RXFP1 | actives 0.3% (n = 370,000) | HEK293T-RXFP1 cAMP TR-FRET, 30 min; response scale: percent of porcine relaxin response, buffer zero | Relaxin receptor 1 (Homo sapiens), Q9HBX9 | Potency, µM (titrated, usually from 57.5 µM), inactives show top-dose activation, actives largely listed as activators; note: potency is the fitted concentration of half-maximal effect; % is set by controls: 0 for no effect and ±100 for the full control effect; nearly all actives have a fitted effect of over 60% in size
Target sequence (Q9HBX9 whole entry, looked up): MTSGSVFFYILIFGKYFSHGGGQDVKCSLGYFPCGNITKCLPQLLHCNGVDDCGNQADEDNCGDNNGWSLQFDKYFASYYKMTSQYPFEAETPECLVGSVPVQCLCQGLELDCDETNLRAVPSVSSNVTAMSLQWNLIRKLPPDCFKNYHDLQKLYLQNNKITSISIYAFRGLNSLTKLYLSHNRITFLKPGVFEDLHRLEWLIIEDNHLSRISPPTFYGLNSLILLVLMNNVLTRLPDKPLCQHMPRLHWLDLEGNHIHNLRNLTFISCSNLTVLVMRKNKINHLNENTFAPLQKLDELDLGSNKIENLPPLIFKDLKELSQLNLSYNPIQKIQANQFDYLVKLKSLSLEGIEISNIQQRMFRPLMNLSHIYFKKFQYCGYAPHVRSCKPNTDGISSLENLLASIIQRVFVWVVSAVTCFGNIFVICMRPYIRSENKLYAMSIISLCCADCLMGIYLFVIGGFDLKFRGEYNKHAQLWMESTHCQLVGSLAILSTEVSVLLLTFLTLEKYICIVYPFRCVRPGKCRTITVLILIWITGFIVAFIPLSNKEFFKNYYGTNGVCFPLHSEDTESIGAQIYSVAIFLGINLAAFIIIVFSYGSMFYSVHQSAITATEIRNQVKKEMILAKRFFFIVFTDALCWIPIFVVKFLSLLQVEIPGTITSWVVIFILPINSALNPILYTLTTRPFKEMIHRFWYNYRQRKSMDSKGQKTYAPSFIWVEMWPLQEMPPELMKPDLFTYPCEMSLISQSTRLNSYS
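HEK293 cells stably expressing RXFP1, treated 30 min at 37C with compounds plus PDE4 inhibitor Ro 20174; cAMP measured by HTRF TR-FRET. Normalized to buffer and 29 nM porcine relaxin; EC50 by Hill fit.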
PINK1 modulator = A Quantitative High throughput Screen to Identify Chemical Modulators of PINK1 Expression | PINK1 immunofluorescence, high-content cytometry, 24 h | Potency, µM (titrated, usually from 76.6 µM), for the others: at the highest dose activation (PINK1 increase), usual class: activators | actives 0.2% (n = 410,000) | AID 624263, 2012; active = well fitted activation curve with a large enough effect; inconclusive = small, poorly fitted or top-dose-only effect; cell line not stated here; note: potency is the fitted concentration of half-maximal effect; % of control where 0% means no effect; nearly all actives have a fitted effect of over 65% in size
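PINK1 protein, normally rapidly degraded, was detected by immunofluorescence after 24 hour compound treatment of a stable cell line. Titration data (5 concentrations) came from laser-scanning cytometry, with CCCP-treated wells as controls.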
miR-21 reporter = qHTS Assay for Modulators of miRNAs and/orActivators of miR-21 | HeLa miR-21 FLuc reporter, luciferase, 48 h | Potency, µM (highest dose often 38.3 µM), for the others: at the highest dose activity change, positive = activation, usual class: activators | 340,000 tested, under 10 active | AID 2288, 2010;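 note: % of control where 0% means no effect; miR-21 action dims this reporter so a rising signal means less miR-21 action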
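HeLa miR-21-FLuc reporter line, endogenous miR-21; 2000 cells/well in DMEM/10% FBS; compound titration up to ~40uM final, 48 h, 37 degree Celsius; luciferase detection reagent, 15 min lysis, CCD luminescence.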
RXFP1 antag = qHTS Assay for Antagonists of the Relaxin Receptor RXFP1 | actives 0.59% (n = 350,000) | HEK293-RXFP1, relaxin-stimulated cAMP HTRF, 30 min; hits give low values | activity change, negative = inhibition, % at 57.5 µM;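 active = activity change of -60% or lower, but not beyond a set lower limit; inconclusive = change between -60% and -40%, or beyond the set limit; inactive = change above -40%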; note: % is set by controls: 0 for no effect and ±100 for the full control effect
TCR act = Activators of T cell receptors: qHTS campaign; primary human leukocytes, anti-CD3, IL-2 HTRF, 48 h; Potency, µM (top dose mostly 9.22 µM), without a hit: at the top dose activation of IL-2 secretion, usual class: activators; 330,000 tested, under 10 active; AID 504894, 2011; note: % of control where 0% means no effect
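HTRF read-out of IL-2 secretion: europium cryptate donor excited at 320nm, d2 acceptor emission at 665nm. Cells were primary human leukocytes incubated 48 hr with compounds and a-CD3 beads, supplying TCR signal only.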
Numbers without * were called inactive; ? = inconclusive; nt = no result given; [ ] = dose if it differs, or a comment. Only some compounds are listed: those with a hit (about 0.78% of all), similar ones and a draw of the others. Unless noted, calls come from the whole dose curve; as a rule, active = well fitted curve in the direction sought with a large enough effect; inconclusive = small, poorly fitted or top-dose-only effect, or another doubt; inactive = no such curve, though single readings can be large; an effect the other way counts as inactive or inconclusive.

SMILES	IL2 activator	RXFP1 agonist	PINK1 modulator	miR-21 reporter	RXFP1 antag	TCR act
OCC1OC(n2cnc3c(NCc4ccccc4O)ncnc32)C(O)C1O (stereo not given)	-8	nt	-7%	nt	1	-3%
O=C1c2sccc2-c2cccc3cccc1c23	-3	nt	0%	nt	-1	nt
CCc1nc2cc(C(=O)N(C)C3CCOC3)cc(NC(=O)c3ccccc3OC)c2n1C (stereo not given)	nt	nt	0%	nt	nt	nt
COc1ccc(CN2CCN(C(C)=O)CC2)cc1OC1CCN(C(=O)c2ccc3ccccc3n2)CC1	nt	nt	0%	nt	nt	nt
O=C(N/N=C/c1ccc(F)cc1)c1c(O)c2ccccc2[nH]c1=O	1	-1%	4.5µM*	-5%	8	3%[46.1 µM]
CCSc1nnc(NC(=O)C(CC)(C(F)(F)F)C(F)(F)F)s1	4	3%	?	?	-19	1%
CCS(=O)(=O)c1oc(-c2ccc(F)cc2)nc1S(=O)(=O)c1ccc(Br)cc1	nt	1%	2%	?	-102*	nt
CCCCn1c(SCC(=O)c2ccc(OC)c(OC)c2)nc2cc(S(N)(=O)=O)ccc21	-1	3%	-3%	0%	-75*	3%
COc1cc(-c2cccc(OC)c2OC)cc2c1OCCN(Cc1cn[nH]c1-c1ccc(Cl)cc1)C2	nt	nt	2%	nt	nt	nt
CC(C)OP(=O)(CP(=O)(OC(C)C)OC(C)C)OC(C)C	nt	nt	nt	nt	-13	nt
C[n+]1ccc(/C=C/c2c[nH]c3ccc(F)cc23)cc1	95*	-6%	16µM*	26%	-2	14%
NC(=O)[C@@H]1CCCN1C(=O)c1cc(NC(=O)c2ccccc2)cc2ncn(C3CCCC3)c12	nt	nt	1%	nt	nt	nt
Cc1ccc(CN2C[C@@H](Sc3nc(C)cc(C)n3)C[C@H]2C(=O)N2CCN(c3ccccc3F)CC2)cc1	nt	nt	0%	nt	nt	nt
Cn1cc(/C=C/c2cc[n+](C)cc2)c2cc(Cl)ccc21	104*	-45%	?	?	-24	8%
CC(C)/C(C=O)=C(/NC1CCCCC1)c1ccccc1	1	nt	9%	nt	-63*	-51%
O=C(NCCC1=CCCCC1)C(=O)NCC(c1ccco1)N1CCN(c2ccccc2)CC1 (stereo not given)	0	4%	13µM*	-2%	-6	4%
CC(=O)C1=C(c2ccc(Cl)c(Cl)c2)N(C(C)=O)n2c(C)nnc2S1	nt	5%	?	?	-84*	nt
O=C(Nc1ccc(Cl)cc1)c1cc2c(cc1O)[nH]c1ccccc12	-4	5%	?	?	-64*	8%
O=C(N/N=C/c1cccc(O)c1)c1cc(-c2ccc3c(c2)OCO3)n[nH]1	-1	0%	9%	-12%	-69*	1%[46.1 µM]
COC(=O)C1CCCCN1Cc1ccc2c(c1)CN(C(=O)c1ccc(C)s1)CCO2 (stereo not given)	nt	nt	-1%	nt	nt	nt
Cc1ccc(C)c(OCc2nc3ccccc3[nH]2)c1	0	3%	6%	-56%	-12	3%
O=C(CN1CCN(Cc2ccccc2)CC1)NCc1ccc(Cl)cc1	2	4%	0%	18%	-3	nt
Cn1c(=O)c([N+](=O)[O-])c(Cl)c2ccccc21	-1	2%	-1%	13%	-80*	-7%
Cc1cnc(SCc2ccccn2)nc1C1CCCN(Cc2ccsc2)C1 (stereo not given)	nt	nt	1%	nt	nt	nt
COc1cccc(OC)c1CN1CCC2(CCC(CNC(=O)c3ccn(C)n3)O2)CC1 (stereo not given)	nt	nt	0%	nt	nt	nt
SMILES	IL2 activator	RXFP1 agonist	PINK1 modulator	miR-21 reporter	RXFP1 antag	TCR act
Cc1ccc(-c2ccnc(-n3ncc(C(=O)NCCN4CCOCC4)c3C3CC3)n2)o1	nt	nt	1%	nt	nt	nt
CCCCn1c(SCC(=O)c2ccc(OCC)cc2)nc2cc(S(N)(=O)=O)ccc21	-2	30%	10%	-10%	-19	-5%
CC(=O)N1CCc2c(sc(NC(=O)C3CCN(S(=O)(=O)c4cccs4)CC3)c2C(N)=O)C1	1	1%	4%	nt	-60*	4%
CCC1CN(CCNC(=O)c2ccc3c(c2)OCO3)Cc2cc(OC)ccc2O1 (stereo not given)	nt	nt	0%	nt	nt	nt
CC(NCC(O)COc1ccc2ccccc2c1)c1ccccc1 (stereo not given)	0	0%	-4%	5%	-87*	-5%
O=C1CSc2ccc(C(=O)N3CCCCC3)cc2N1	0	nt	1%	nt	0	nt
COc1cc(C2C(C(=O)c3cc4ccccc4o3)=C(O)C(=O)N2CCN2CCOCC2)ccc1OCCC(C)C (stereo not given)	-1	28µM*	5%	-9%	-5	2%
CN1/C(=C/C(=O)c2nc(S(C)(=O)=O)ncc2Cl)C(C)(C)c2ccccc21	-1	3%	-1%	?	-69*	1%
CCC(=O)N1N=C(c2ccc(Cl)cc2)CC1c1ccco1 (stereo not given)	-1	0%	-2%	-22%	-64*	1%
COc1ccc(CCNC(=O)C2CCN(S(C)(=O)=O)CC2)cc1OC	0	3%	0%[38.3 µM]	-3%	1	0%
CC(OC(=O)c1cc2sccc2n1C)C(=O)NCC1CCCO1 (stereo not given)	0	0%	10µM*	-16%	-4	nt
CCOC(=O)c1c(-c2ccccc2Cl)csc1NC(=O)CSc1nc(C)cc(=O)[nH]1	0	1%	4%	-2%	-80*	1%[46.1 µM]
CNC(=O)c1c(I)c(NC(C)=O)c(I)c(C(=O)O)c1I	nt	nt	nt	nt	6	nt
CCSc1nnc(NC(=O)C(C)(C(F)(F)F)C(F)(F)F)s1	-3	2%	25µM*	25%	-15	-4%
COc1ccc(/C=C2\SC(=S)N(CCCC(=O)Nc3ccc(C(=O)O)cc3)C2=O)cc1OC	-4	-3%	-1%	4%	-24	-2%
Oc1ccc(Cl)cc1CN1CCOc2c(O)cc(-c3nc4ccccc4s3)cc2C1	nt	nt	2%	nt	nt	nt
Cc1cccc(CN2CCc3nnc(C(C)NC(=O)C4CCOCC4)n3CC2)c1 (stereo not given)	nt	nt	3%	nt	nt	nt
CCCCS(=O)(=O)c1oc(-c2ccc(F)cc2)nc1S(=O)(=O)c1ccccc1	nt	1%	-1%	?	-81*	nt
Cc1ccc(C(C(=O)NCC2CCCO2)N(C(=O)c2snc(C(N)=O)c2N)c2ccc(F)cc2)o1 (stereo not given)	0	0%	-2%	0%	?	-2%
CSc1oc(-c2ccccc2)nc1S(=O)(=O)c1ccc(F)cc1	0	1%	-3%[38.3 µM]	4%	-6	-3%
